Experimental data published in PubChem BioAssay (NCATS).
Records with an inconclusive call do not appear. Activity calls are given as the source filed them. Unless noted, calls follow the shape of the dose curve; as a rule, active = well fitted curve in the direction sought with a large enough effect; inconclusive = small, poorly fitted or top-dose-only effect, or another doubt; inactive = no such curve, though single readings can be large; an effect the other way counts as inactive or inconclusive.

Tests used:
[1] = qHTS for Inhibitors of Plasmodium falciparum (DD2) proliferation (AID 504314);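 also: parasite DNA measured by SYBR Green fluorescence after red cell lysis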
Summary of the method: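 Parasite proliferation measured as SYBR Green signal from Plasmodium DNA, mature erythrocytes lacking DNA. 72 h incubation, 37C; activity scaled between vehicle and 0.29 uM artemisinin, with correction from vehicle-only plates.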

[2] = qHTS for Inhibitors of Plasmodium falciparum (GB4) proliferation (AID 504315); also: nearly all actives have a fitted effect of over 50% in size
Summary of the method: (§1)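 Parasite growth measured as SYBR Green DNA fluorescence (ex 485, em 535 nm) after overnight lysis following 72 h culture at 37 °C, 0.3% parasitemia, 2.5% hematocrit. Values normalized against DMSO and 0.29 uM artemisinin controls, with plate-stack correction.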

[3] = qHTS for Inhibitors of Plasmodium falciparum (7G8) proliferation (AID 504316); also: nearly all actives have a fitted effect of over 65% in size; also: potency is read from the fitted curve at half-maximal effect
Summary of the method: as §1

[4] = qHTS for Inhibitors of Plasmodium falciparum (HB3) proliferation (AID 504318); also: nearly all actives have a fitted effect of over 60% in size
Summary of the method: as §1

[5] = qHTS for Inhibitors of Plasmodium falciparum (CP250) proliferation (AID 504320)
Summary of the method: as §1

[6] = target: Atrial natriuretic peptide receptor 1 (Homo sapiens) (UniProt P16066); assay: Natriuretic polypeptide receptor (hNpr1) antagonism - Pilot CMLD screen (AID 1347052; calls by dose curve;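 also: cGMP level read as GloSensor luciferase luminescence after agonist stimulation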; also: potency is read from the fitted curve at half-maximal effect)

Measured: Potency

Sequence of Atrial natriuretic peptide receptor 1 (Homo sapiens) (P16066 whole entry, looked up): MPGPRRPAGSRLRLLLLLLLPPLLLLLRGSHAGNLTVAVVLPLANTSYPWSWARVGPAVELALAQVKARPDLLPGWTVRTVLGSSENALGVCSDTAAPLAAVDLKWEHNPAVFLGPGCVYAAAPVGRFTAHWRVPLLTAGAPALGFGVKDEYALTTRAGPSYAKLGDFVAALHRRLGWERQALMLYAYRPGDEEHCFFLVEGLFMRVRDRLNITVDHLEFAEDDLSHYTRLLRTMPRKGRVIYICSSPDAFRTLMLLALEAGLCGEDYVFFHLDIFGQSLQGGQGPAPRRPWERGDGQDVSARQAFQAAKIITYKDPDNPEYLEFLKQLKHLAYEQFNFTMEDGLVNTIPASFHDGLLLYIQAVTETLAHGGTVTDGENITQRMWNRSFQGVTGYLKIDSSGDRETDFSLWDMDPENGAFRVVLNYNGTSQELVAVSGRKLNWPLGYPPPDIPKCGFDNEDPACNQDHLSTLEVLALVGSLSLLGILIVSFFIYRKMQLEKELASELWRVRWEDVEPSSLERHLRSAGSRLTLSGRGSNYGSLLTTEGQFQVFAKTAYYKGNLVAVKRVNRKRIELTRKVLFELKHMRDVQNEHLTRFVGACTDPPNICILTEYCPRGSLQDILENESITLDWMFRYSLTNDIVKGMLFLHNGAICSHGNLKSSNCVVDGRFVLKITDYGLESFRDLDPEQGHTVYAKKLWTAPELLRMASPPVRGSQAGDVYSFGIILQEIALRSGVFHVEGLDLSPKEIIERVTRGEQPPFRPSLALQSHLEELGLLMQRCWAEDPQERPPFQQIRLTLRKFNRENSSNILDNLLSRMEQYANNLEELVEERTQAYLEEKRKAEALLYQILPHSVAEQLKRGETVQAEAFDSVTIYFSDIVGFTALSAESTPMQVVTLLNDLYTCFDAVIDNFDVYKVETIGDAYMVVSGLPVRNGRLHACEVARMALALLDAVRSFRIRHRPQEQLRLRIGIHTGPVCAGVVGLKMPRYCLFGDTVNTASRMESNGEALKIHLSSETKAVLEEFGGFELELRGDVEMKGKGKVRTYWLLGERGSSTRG

C[C@@H]1CC2CCC[C@@H]2[C@]2(O1)C(=O)Nc1cccc(Br)c12 (stereo partly drawn)
inactive: all assays above

CC(=O)OC[C@H]1O[C@H](C#CC2=CCCCC2)C=C[C@H]1OC(C)=O
inactive: all assays above

CCN1C(=NCc2cc(OC)c(OC)c(OC)c2)NC(c2ccccc2)C(C(=O)OC)=C1C (stereo not drawn)
inactive: all assays above

C[C@@H]1C=CCCO[C@]12C(=O)N(CC1CC1)c1cccc(Br)c12
inactive: all assays above

C=CCCCN1C=C(C(C)=O)C(c2ccccc2)NC1=O (stereo not drawn)
inactive: all assays above

CCCC[C@]12Cc3cc(C#N)ccc3[C@H](O1)c1c(c3cc(F)ccc3oc1=O)O2
inactive: all assays above

C=CCN1C(=O)[C@]2(OCCC=C[C@H]2C)c2c(Br)cccc21
inactive: all assays above

COC(=O)CC=C[C@@H](C)[C@@H](C=NOC[C@@H](O)[C@H]1O[C@@H]2OC(C)(C)O[C@H]2[C@@H]1O)OC
inactive: all assays above

Cc1ccc([S+](=O)([O-])N[C@@H]2COC(=O)CC=C[C@H](C)COC(=O)N[C@@H](C)C(=O)CC=C[C@H]2C)cc1
inactive: all assays above

COC(=O)CC=C[C@H](C)[C@H](Cc1ccccc1Br)OC
inactive: all assays above

Cc1cc2c(nc1C)CCCCN2C[C@H](C)ON=C[C@@H](C)[C@H](OCc1ccccc1)C(C)C
inactive: all assays above

CC(=O)OC[C@H]1O[C@H](CC=NOC[C@@H](O)COCc2ccco2)C=C[C@H]1OC(C)=O
inactive: all assays above

COC(=O)C1=C(C(=O)OC)[C@@H]2Nc3ccccc3[C@@]23C[C@@H](C(=O)OC)N(C(=O)NCCBr)C3=N1
active: [3] 1900 nM
inactive: all other assays above

CC(C)OC(=O)CC(NC(=O)OC(C)(C)C)c1ccccc1 (stereo not drawn)
inactive: all assays above

COC(=O)C1=C[C@@H]([C@@H](C)[C@H](OC)c2ccccc2Br)[C@@H]2OCC[C@H]12
inactive: all assays above

CC(CCN1CCCCc2nc(C)c(C)cc21)=NOC[C@@H](O)[C@H]1O[C@@H]2OC(C)(C)O[C@H]2[C@@H]1O
inactive: all assays above

OC[C@H]1O[C@H](C#Cc2ccccc2)C=C[C@H]1O
inactive: all assays above

COC(=O)N(C=Cc1ccc(OC)cc1)CCc1ccc(OC)c(OC)c1
inactive: all assays above

CC[C@@H](c1ccccc1)n1c(=O)n2n(c1=O)[C@H]1[C@H](O)[C@@H]3O[C@H]3C(=NOCc3ccccc3)[C@H]1CC2
inactive: all assays above

O=C(NN=C1C[C@@H](O)[C@H](O)[C@H]2[C@@H]3C(=O)N(c4cccc(Oc5ccccc5)c4)C(=O)[C@@H]3CC[C@H]12)OCc1ccccc1
inactive: all assays above

COc1ccc2c(c1)O[C@@H](c1cccc(C(F)(F)F)c1)[C@H](O)C2=O
inactive: all assays above

COc1cccc(O[C@H]2C=C[C@@H](c3ccccc3)O[C@H]2CO)c1
inactive: all assays above

C(#C[C@@H]1C=C[C@H]2OC(c3ccccc3)OC[C@H]2O1)c1ccccc1 (stereo partly drawn)
inactive: all assays above

CC(=O)C1=C(C)N(Cc2ccccc2)C(=O)NC1c1cccc(C(F)(F)F)c1 (stereo not drawn)
inactive: all assays above

C=C(C)CCN1C(=O)NC(c2cccc(C(F)(F)F)c2)C(C(=O)OC)=C1C (stereo not drawn)
inactive: all assays above

COC(=O)[C@@H](NC(=O)O[C@@H]1C(=O)c2cc(Br)ccc2O[C@H]1c1cccc(OC)c1)C(C)C
inactive: all assays above

COC(=O)N[C@H](CC(C)=O)c1ccc(F)cc1
inactive: all assays above

COC(=O)CCCC1=CC2=CC(=O)C(C)(OC(=O)c3cccs3)C(=O)C2=CN1CCc1ccccn1 (stereo not drawn)
inactive: all assays above

C[C@H]1Cc2c(-c3ccccc3)nc3c(c2CO1)CN(C(=O)Cc1cccs1)CC3
inactive: all assays above

CN1c2ccccc2[C@@]2(O)C(=O)[C@@]1(C)[C@@H]1C=CCC[C@H]12
inactive: all assays above

COC(=O)C[C@H]1c2ccccc2[C@@H]2C(=C[C@@H](C)[C@H]3C(=O)N(c4ccccc4)C(=O)[C@H]32)N1C(=O)OC
inactive: all assays above

CCCCC1=CC2=C(c3ccco3)C(=O)C(C)(OC(=O)c3ccc(OC)cc3)C(=O)C2=CN1Cc1ccco1 (stereo not drawn)
inactive: all assays above

CCCCC1=CC2=C(c3ccco3)C(=O)C(C)(OC(=O)c3ccc(OC)cc3)C(=O)C2=CN1CCCN(CC)CC (stereo not drawn)
inactive: all assays above

CC1(OC(=O)c2cccs2)C(=O)C=C2C=C(c3ccsc3)OC=C2C1=O (stereo not drawn)
inactive: all assays above

COC(=O)C1=C(C)N(Cc2ccco2)C(=O)NC1c1ccco1 (stereo not drawn)
inactive: all assays above

CC=COC(=O)N[C@@H](c1cccc(C)c1)[C@]1(C(=O)OCC)CCCC1=O
inactive: all assays above

O=C(C=Cc1ccccc1)c1ccccc1O
inactive: all assays above

COCCN1C(=O)N[C@@H](c2ccccc2)[C@H](C(C)=O)[C@H]1C
inactive: all assays above

COCCN1C(=O)CC[C@@]23C1=NC(C(=O)OC)=C(C(=O)OC)[C@@H]2N(C)c1ccccc13
inactive: all assays above

CCN1C(=NCCc2ccc(Br)cc2)NC(c2ccccc2)C(C(=O)OC)=C1C (stereo not drawn)
inactive: all assays above

CCOC(=O)[C@@]1([C@@H](NC(=O)OC)c2ccccc2)CCCC1=O
inactive: all assays above

CCN1C(=O)NC(c2cccs2)C(C(C)=O)=C1C (stereo not drawn)
inactive: all assays above

CC=COC(=O)N[C@@H](c1ccccc1)[C@]1(C(C)=O)CCCC1=O
inactive: all assays above

COc1cccc([C@H]2Oc3ccc(OC)cc3C(=NO[C@@H](C)c3cn([C@H](CO)Cc4ccccc4)nn3)[C@H]2O)c1
inactive: all assays above

C#CCCOC(=O)N1C2=NC(C(=O)OC)=C(C(=O)OC)[C@@H]3Nc4ccccc4[C@]23C[C@H]1C(=O)OC
inactive: all assays above

C=CCOC(=O)N[C@H](c1ccc2ccccc2c1)[C@H](C)C=CCC(=O)OC
inactive: all assays above

COC(=O)[C@@H]1[C@@H](c2ccccc2)NC(=O)N(Cc2ccccc2)[C@@H]1C
inactive: all assays above

CCCCS(=O)(=O)N1CCc2nc(-c3ccccc3)c3c(c2C1)CO[C@@H](C)C3
inactive: all assays above

C=CCOC(=O)N[C@H](c1cccc(OC)c1)[C@H](C)C=CCC(=O)OC
inactive: all assays above

O[C@@H]1CO[C@@H](C=Cc2ccccc2)[C@H]1OCc1cccc(Br)c1
inactive: all assays above

O=C1N[C@H](Cc2ccccc2)C(=O)N1Cc1cccc2ccccc12
inactive: all assays above

CCOC(=O)CN1C(=O)NC(c2ccc(Br)cc2)C(C(=O)OC)=C1C (stereo not drawn)
inactive: all assays above

COC(=O)CC=C[C@@H](C)[C@@H](COc1ccccc1Br)OC
active: [6] 944 nM
inactive: all other assays above
